Bioassay records deposited in PubChem by National Center for Advancing Translational Sciences (NCATS).
Pf growth 96h: P. falciparum growth inhibition at 96 hour, primary screen for plastid delayed-death inhibitors; P. falciparum luciferase reporter growth, 96 h; Potency, µM (doses to about 28.7 µM), for inactives: top-dose activity change, negative = inhibition, hits mostly inhibitors; 320,000 compounds, 6.9% hits; AID 504834; note: % is set by controls: 0 for no effect and ±100 for the full control effect
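Compounds incubated with erythrocytes infected by luciferase-expressing P. falciparum (2% hematocrit, 0.05% parasitemia final) for 96 hours, 37 C in 5% CO2. Growth inhibition scored as decreased luciferase luminescence.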
Sm TGR inh: S. mansoni TGR enzyme inhibition | Q962Y6 | purified TGR, DTNB reduction, TNB absorbance 405 nm | Potency, µM (titrated, usually from 114 µM), for inactives: top-dose activity change, negative = inhibition, most hits filed as inhibitors | 360,000 compounds, 3% hits | AID 485364; note: % is set by controls: 0 for no effect and ±100 for the full control effect; nearly all actives have a fitted effect of over 60% in size
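TGR 20 nM + NADPH 100 uM (dispensed conc.), cpd preinc 15 min RT; start with NADPH (500 uM addition) then DTNB (15 mM addition). Kinetic TNB absorbance, 405 nm filter. Four-parameter Hill fit across titration.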
Pf growth 48h: P. falciparum growth inhibition at 48 hours (one generation). AID 504832. Potency, µM (doses to about 28.7 µM), without a hit: at the top dose activity change, negative = inhibition, hits mostly inhibitors. P. falciparum luciferase growth in erythrocytes, 48 h. 310,000 compounds, 5.9% hits; note: % is set by controls: 0 for no effect and ±100 for the full control effect
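Erythrocytes infected with P. falciparum carrying an integrated firefly luciferase reporter (2% hematocrit, 0.1% parasitemia final) were exposed to compounds in RPMI 1640 with 0.5% Albumax at 37 C, 5% CO2. Growth inhibition was scored as reduced luminescence.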
NS1 inh: influenza NS1 inhibition. AID 2326. Potency, µM (top dose mostly 46.1 µM), for inactives: at the highest dose activity, positive = more growth. 270,000 compounds, 0.4% hits; calls by dose curve; note: actives are rising curves; nearly all actives have a fitted effect of over 50% in size
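OD600 was taken as the measure of yeast growth restored by compound in an NS1-expressing S. cerevisiae strain. Cells had been washed out of glucose medium and diluted 1:100 into galactose -URA medium, pH 6.0.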
AMA1-RON2 inh: AMA1-RON2 (P. falciparum) interaction inhibition; AlphaScreen AMA1-biotinylated RON2 peptide binding; Potency, µM (highest dose often 58.2 µM), inactives show at the highest dose activity change, negative = inhibition, hits mostly inhibitors; 360,000 compounds, 0.2% hits;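 note: 0% = vehicle wells and -100% = peptide control; nearly all actives have a fitted effect of over 45% in size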
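AMA1 (3D7) with his tag at 25 nM final met compounds first, then biotinylated RON2 peptide at 25 nM; detection used donor plus acceptor beads, 10 µg/mL apiece, read by AlphaScreen after 30 min at room temperature.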
* hit, by the source's call; i = inactive; u = inconclusive; x = no result shown; ! = a repeat was not active; [ ] = remark or other dose. A selection: hits, their analogues and other compounds. The true share with any hit is near 11%. Unless noted, calls come from the whole dose curve; as a rule, active = well fitted curve in the direction sought with a large enough effect; inconclusive = small, poorly fitted or top-dose-only effect, or another doubt; inactive = no such curve, though single readings can be large; an effect the other way counts as inactive or inconclusive. Potency is the fitted concentration of half-maximal effect.

SMILES | Pf growth 96h | Sm TGR inh | Pf growth 48h | NS1 inh | AMA1-RON2 inh
COc1cccc2c1OC1(CCN(C(C)C)CC1)N1N=C(c3cccnc3)CC21 (centres undefined) | 83% | 9% | 65% | 21% | 4%
N#Cc1ccc(-c2csc(NNC(=O)c3ccc(Br)cc3)n2)cc1 | 2.9µM* | -13% | 1.7µM* | 29% | 13%
COc1ccc(C2C(C(=O)N3CCC4(CC3)OCCO4)CC(=O)N2c2ccc(OC)cc2)cc1 (centres undefined) | x | -15% | 12µM* | 1% | 10%
Cc1cc(/C=C(/C#N)c2nc3ccccc3[nH]2)c(C)n1-c1cccc([N+](=O)[O-])c1 | 2.3µM* | 4% | x | -10% | -24%
CC(C)(C)c1ccc(/C=C(\C#N)C(=O)NCCN2CCOCC2)cc1 | 5% | -4% | u | -3% | 0%
N#CCc1nc2c3c4c(sc3ncn2n1)CCCC4 | 10µM* | 6% | x | 6% | 12%
OC(c1ccccc1)c1nc(-c2csc3ccccc23)cs1 (centres undefined) | x | x | x | x | 0%
Cc1ccc(-c2cc(C(=O)Nc3ccccc3C(N)=O)c3ccccc3n2)o1 | x | x | x | x | -3%
Cc1cc(C)c(C(=O)C(C)OC(=O)C2=COCCO2)cc1C (centres undefined) | -2% | -21% | -8% | -10% | 0%
Cc1ccnc(NC(=O)C2CCCN(c3ncnc4c3nc3n4CCCCC3)C2)c1 (centres undefined) | 10µM* | -3% | -3% | 9% | 3%
COc1ccc(C(=O)CC(=O)c2ccc(C(C)(C)C)cc2)cc1 | 3% | x | 75% | x | 127%
CCOC(=O)c1c(C)[nH]c(C)c1C(=O)CSc1nc2ccccc2n1CC | u | 2% | 14% | -8% | -7%
COc1ccc(-n2c(Cc3cccn3C)nnc2SCC(=O)N2CCCC2)cc1 | u | -31% | u | u | 6%
COc1ccc(OC)c(NC(=O)c2cnc(Nc3ccccc3OC)c3ccccc23)c1 | 17% | 0% | 10µM* | 17% | -16%
O=[N+]([O-])c1cc(F)c2cccnc2c1O | u | 3.2µM* | 0% | -86% | -73%
CCC(C)N1CNc2c(c(=O)[nH]c(=S)n2-c2cccc(C)c2)C1 (centres undefined) | i | -21% | -7% | x | 1%
CNC(=O)/C(=N\O)c1ccccc1 | 9.3µM* | 1% | 46% | -8% | x
CCN(CC)Cc1c[nH]c2c(C(=O)OC)cccc12 | 2.6µM* | 0% | 0% | 0% | 13%
CCCCN1C(N)=NC[C@@H]1Cc1ccc(O)cc1 | 4.1µM* | 4% | 10µM* | 7% | 2%
COc1ccc(C(=O)Nc2nc3ccc(S(C)(=O)=O)cc3s2)cc1OC | 5.9µM* | 6% | 15% | x | -1%
CCOc1ccc(N2C(=O)CC(N3CCOCC3)C2=O)cc1 (centres undefined) | x | -29% | -3% | -16% | 1%
Cn1cccc1Cc1nnc(SCC(=O)Nc2ccccc2)n1-c1ccc(F)cc1 | -2% | -22% | u | -6% | 0%
CC(=O)c1ccc(S(=O)(=O)N(C)CCCC(=O)N(C)Cc2c(F)cccc2Cl)cc1 | 12µM* | 5% | u | -1% | -21%
CC(=O)C1=C(C)OC(N)=C(C#N)C1c1cccc2ccccc12 (centres undefined) | 5% | 11µM* | 1% | 7% | 6%
CC1(c2nnc(-c3ccccc3)o2)CC(c2ccncc2)=NO1 (centres undefined) | 21% | -16% | 0% | -2% | -3%
SMILES | Pf growth 96h | Sm TGR inh | Pf growth 48h | NS1 inh | AMA1-RON2 inh
COc1cc(CNc2ccc(N3CCCC3)cc2)cc(Cl)c1OC | 40% | x | 3.3µM* | 13% | u
O=C(CN1CCN(S(=O)(=O)c2ccccc2)CC1)N1CCc2ccccc21 | 12µM* | -10% | u | x | -7%
NC(=O)c1c(NC(=O)C(=O)NCCCN2CCOCC2)sc2c1CCCC2 | u | 0% | u | -1% | 102%
Cc1cccc(NC(=O)COc2coc(CN3CCN(c4ccccc4)CC3)cc2=O)c1 | u | u | 9.3µM* | x | -12%
O=C(NCCCO)c1cc2c([nH]c3ccccc32)c(-c2ccccc2)n1 | 5.9µM* | -12% | u | -2% | 2%
CCn1ccnc1CN1CCCC(CO)(Cc2cccc(OC)c2)C1 (centres undefined) | u | x | -4% | 5% | 52%
Cn1c(=O)c2cn3c(c2n(C)c1=O)C(c1ccccc1)CC(c1ccccc1)=N3 (centres undefined) | 11% | 13µM* | u | -17% | 6%
CCOc1ccc(N(C)S(=O)(=O)c2ccc(C)c(C(=O)OCC(=O)c3c[nH]c4ccccc34)c2)cc1 | u | x | 13µM* | -1% | -1%
CC(C)C(=O)N1CCN(c2ccc(NC(=O)c3ccc([N+](=O)[O-])o3)cc2Cl)CC1 | u | 0% | 8% | x | 1%
O=C(Nc1cc(S(=O)(=O)N2CCOCC2)ccc1N1CCOCC1)c1cnccn1 | 0% | -10% | -16% | 2% | 2%
CCc1cc(C(c2cccc(OC)c2)N2CCOCC2)c(NC(=O)c2ccccc2)s1 (centres undefined) | u | u | u | -10% | -2%
N#CC1=C(N)SC(N)=C(C#N)C1c1ccoc1 | 3% | 5µM* | 12% | 21% | x
Cc1ccc(/C=C2\C(=O)NC(=S)N(c3ccc(F)cc3)C2=O)o1 | u | 1.6µM* | 14% | 8% | 37%
CC(=O)c1ccc(N2CCN(c3nc4c(S(=O)(=O)c5ccc(C)c(C)c5)nnn4c4ccc(Cl)cc34)CC2)cc1 | x | 8% | x | x | x
COc1cc(CNc2ccc(N3CCOCC3)cc2)cc(Br)c1OC | 14% | -18% | -3% | 3% | u
Cc1[nH]cnc1C(=O)N/N=C/c1ccc([N+](=O)[O-])s1 | 1.9µM* | -32% | u | -4% | 63%
Cc1ccc(NS(=O)(=O)c2ccc(CCC(=O)NC3CC3)cc2)cc1 | x | -10% | -24% | 2% | 1%
COc1ccc(-c2cn(-c3cccc(C)c3)c(=O)[nH]2)cc1OC | 22% | 13µM* | 0% | 2% | -4%
CCC(C)(C)c1ccc(OCCCC[n+]2ccc(C)cc2)c(C(C)(C)CC)c1 | 3.7µM* | -10% | 1.9µM* | x | -13%
Cc1cc(Br)cn2c(Cc3cccc(F)c3)c(-c3ccccc3)nc12 | x | x | x | x | 6%
COC(=O)[C@@]1(Cc2ccc(F)cc2)[C@H]2c3cc(C(=O)N(C)C)n(Cc4ccc(C)o4)c3C[C@H]2CN1C(=O)c1ccccc1 | x | x | x | x | -19%
O=C(OCC(O)COc1ccccc1)c1ccc([N+](=O)[O-])cc1 (centres undefined) | 14% | 8% | 19% | -6% | 2%
COc1ccc(Cl)cc1NC(=O)c1cnc2n(c1=O)CCS2 | 10% | 52% | 17% | 2% | 5%
CCOC(=O)CCS(=O)(=O)c1nc(-c2ccccc2)cc(C(F)(F)F)n1 | x | 28µM* | 13% | -103% | -12%
O=C(O)c1ccc(N/N=C/C(Br)=C/c2ccccc2)cc1 | 274% | 1.1µM* | 129% | -86% | 4%
O=C1Cc2cc(S(=O)(=O)Nc3cccc([N+](=O)[O-])c3)cc3c2N1CCC3 | 6.6µM* | 12% | -16% | 28% | -10%
OCC[n+]1ccc(/C=C/c2c[nH]c3ccccc23)cc1 | u | -7% | 0.59µM* | 0% | -2%
